Measured values: PubChem BioAssay (NCATS)
Results filed as inconclusive are left out. Active and inactive are the calls of the source. Calls follow the shape of the dose curve; as a rule, active = well fitted curve in the direction sought with a large enough effect; inconclusive = small, poorly fitted or top-dose-only effect, or another doubt; inactive = no such curve, though single readings can be large; an effect the other way counts as inactive or inconclusive.

Legend:
[1] = target: Glutathione peroxidase 1 (Homo sapiens) (UniProt P07203); assay: Primary qHTS Assay for Inhibitors of Recombinant Selenoprotein Glutathione Peroxidase 1 (GPX1) (AID 1845191); also: nearly all actives have a fitted effect of over 65% in size; as to activity, negative = inhibition: % is scaled to controls: 0 for no effect and ±100 for the full control effect
Outline: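 GR-coupled readout: NADPH consumption tracked by fluorescence, ex 340/em 450 nm, at t=0 and after 15 min at RT. Final mix 10 nM GPX1, 1 mM GSH, 0.5 mM CHP, 0.5 mM NADPH, 100 nM GR, 0.01% BSA, following 30 min enzyme–compound preincubation.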

[2] = target: Phospholipid hydroperoxide glutathione peroxidase GPX4 (Homo sapiens) (UniProt P36969); assay: Primary qHTS Assay for Inhibitors of Recombinant Selenoprotein Glutathione Peroxidase 4 (GPX4) (AID 1845192); also: nearly all actives have a fitted effect of over 65% in size; as to activity change, negative = inhibition: series mostly up to about 50 µM; % is scaled to controls: 0 for no effect and ±100 for the full control effect
Outline: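 Steps: GPX4 plus compound, 30 min RT; add GR/GSH/NADPH master mix; start with cumene hydroperoxide; read 340/450 nm fluorescence at 0 and 15 min. Finals were 200 nM GPX4, 1 mM GSH, 0.5 mM CHP, 0.5 mM NADPH, 100 nM GR.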

[3] = target: Luciferin 4-monooxygenase (Photinus pyralis) (UniProt P08659); assay: Primary firefly luciferase (FLuc) qHTS assay for identification of artifact compounds. (AID 1845220); also: nearly all actives have a fitted effect of over 60% in size;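 as to activity change, negative = inhibition: series mostly up to about 54 µM; plate controls were DMSO vehicle for no effect and no enzyme for full effect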
Outline: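 Enzymatic FLuc inhibition assay: compounds pre-exposed to luciferin/ATP (10 uM each) for 15 min, then purified P. pyralis enzyme at 10 nM added. Read-out: luminescence at 5 min.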

[4] = tested on: Nanoluciferase (engineered Oplophorus gracilirostris luciferase); assay: Primary Nanoluciferase (NLuc) qHTS assay for identification of artifact compounds. (AID 1845222);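 also: NLuc secreted into diluted conditioned medium of S16 cells; series mostly up to about 54 µM; 0% = DMSO and -100% = no enzyme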
Outline: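 S16 cell supernatant NLuc, 1:55; cpds qHTS; 15 min RT dark; Nano-Glo substrate 1:100, 5 min; luminescence; Hill fit of % inhibition.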

[5] = Primary redox qHTS assay for identification of artifact compounds. (AID 1845223);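 also: 0% = DMSO and 100% = reference compound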
Outline: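 Redox-cycling detection via DTT (250 uM final) oxidation coupled to Amplex Red (25 uM)/HRP (250 mU/mL) in HBSS. 15 min preincubation plus 30 min after DTT, room temperature. Ex/Em 525/598 nm; 4-parameter Hill fit against DMSO and 10 uM DA3003.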

Sequence of Phospholipid hydroperoxide glutathione peroxidase GPX4 (Homo sapiens) (P36969 whole entry, looked up): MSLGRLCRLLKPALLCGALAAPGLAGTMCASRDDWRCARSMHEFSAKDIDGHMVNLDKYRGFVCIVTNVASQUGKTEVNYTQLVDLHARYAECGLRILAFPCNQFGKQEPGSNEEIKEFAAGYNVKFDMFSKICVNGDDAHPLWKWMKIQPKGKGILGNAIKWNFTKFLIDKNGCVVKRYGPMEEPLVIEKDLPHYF
Sequence of Glutathione peroxidase 1 (Homo sapiens) (P07203 whole entry, looked up): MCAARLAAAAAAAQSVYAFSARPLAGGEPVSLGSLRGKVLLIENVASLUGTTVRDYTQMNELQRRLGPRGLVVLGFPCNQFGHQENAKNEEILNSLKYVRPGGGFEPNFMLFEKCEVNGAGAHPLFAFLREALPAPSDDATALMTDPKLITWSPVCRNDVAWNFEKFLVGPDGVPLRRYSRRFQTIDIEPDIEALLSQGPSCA

O=C(/C=C/c1cccc(S(=O)(=O)Nc2ccccc2)c1)NO
inactive: Potency [1] | Potency [2] | Potency [3] | Potency [4] | Potency [5]

CC(C)=CCC/C(C)=C/CCC1(C)Oc2c(c(O)cc3c2CN(C(CCC(=O)O)C(=O)O)C3=O)CC1O (stereo not given)
inactive: Potency [1] | Potency [2] | Potency [3] | Potency [4] | Potency [5]

COC(=O)C1=CO[C@@H](O[C@@H]2O[C@H](CO)[C@@H](O)[C@H](O)[C@H]2O)[C@H]2[C@@H]1C=C[C@@]21C=C([C@H](C)O)C(=O)O1
inactive: Potency [1] | Potency [2] | Potency [3] | Potency [4] | Potency [5]

Cc1cc(C(N)=O)ccc1-n1c(CCC(=O)O)ccc1-c1ccc(-n2ccnc2)cc1
inactive: Potency [1] | Potency [2] | Potency [3] | Potency [4] | Potency [5]

O=C(O)C1CN(Cc2ccc(-c3nc4cc(Cc5ccccc5F)ccc4s3)c(F)c2)C1
inactive: activity, negative = inhibition [1] -8.84% [at 9.52 µM] | activity change, negative = inhibition [2] 8.48% [at 9.73 µM] | activity change, negative = inhibition [3] -1.19% [at 11.6 µM] | activity, negative = inhibition [4] -0.199% [at 11.6 µM] | redox activity (% of DA3003) [5] -6.07% [at 11.5 µM]

Cc1ccc(S(=O)(=O)Nc2ccccc2N2CCCCC2)s1
inactive: Potency [1] | Potency [2] | Potency [3] | Potency [4] | Potency [5]

C=C(C(=O)O)C1CCC2(C)CCC(O)C(C)(O)C2C1 (stereo not given)
inactive: Potency [1] | Potency [2] | Potency [3] | Potency [4] | Potency [5]

CCC1C(=O)OC23C=C[C@@H]4C(C(=O)O)=CO[C@H](O[C@@H]12)[C@@H]43 (stereo not given in full)
inactive: Potency [1] | Potency [2] | Potency [3] | Potency [4] | Potency [5]

Cc1cccc(C)c1-n1c(=O)c2cnc(Nc3ccc(N4CCN(C)CC4)cc3)nc2n2c3ccccc3nc12
inactive: Potency [1] | Potency [2] | Potency [3] | Potency [4] | Potency [5]

C/C(=C/CO)CC[C@@H]1[C@@](C)(O)CCC2C(C)(C)CCC[C@]21C (stereo not given in full)
inactive: Potency [1] | Potency [2] | Potency [3] | Potency [4] | Potency [5]

COc1cc(O)cc(/C=C/c2ccc(O[C@@H]3O[C@H](CO)[C@@H](O)[C@H](O)[C@H]3O)cc2)c1
inactive: Potency [1] | Potency [2] | Potency [3] | Potency [4] | Potency [5]

CC1(C)CC[C@]2(C(=O)O[C@@H]3O[C@H](CO)[C@@H](O)[C@H](O)[C@H]3O)CC[C@]3(C)C(=CCC4[C@@]5(C)C[C@@H](O)[C@H](O)C(C)(C)C5CC[C@]43C)C2[C@@H]1O (stereo not given in full)
inactive: Potency [1] | Potency [2] | Potency [3] | Potency [4] | Potency [5]

CC1=CC(=O)CC(C)(C)[C@@]1(O)CC[C@@H](C)O[C@@H]1O[C@H](CO)[C@@H](O)[C@H](O)[C@H]1O
inactive: Potency [1] | Potency [2] | Potency [3] | Potency [4] | Potency [5]

CC(C)(C)c1ccc(S(=O)(=O)Nc2ccc(Cl)cc2C(=O)c2cc[n+]([O-])cc2)cc1
inactive: Potency [1] | Potency [2] | Potency [3] | Potency [4] | Potency [5]

CC(/C=C/C1=CC2=CC(=O)C(C)(O)C(O)C2=CO1)=C\C(C)CCO (stereo not given)
inactive: Potency [1] | Potency [2] | Potency [3] | Potency [4] | Potency [5]

COC(=O)CC(C)(O)CC(=O)OCc1ccc(O[C@@H]2O[C@H](CO)[C@@H](O)[C@H](O)[C@H]2O)cc1 (stereo not given in full)
inactive: Potency [1] | Potency [2] | Potency [3] | Potency [4] | Potency [5]

COc1ccc(C(O)C(C)OC2OC(CO)C(O)C(O)C2O)cc1 (stereo not given)
inactive: Potency [1] | Potency [2] | Potency [3] | Potency [4] | Potency [5]

CC(O)(CC(=O)O)CC(=O)OCc1ccc(O[C@@H]2O[C@H](CO)[C@@H](O)[C@H](O)[C@H]2O)cc1 (stereo not given in full)
inactive: Potency [1] | Potency [2] | Potency [3] | Potency [4] | Potency [5]

Nc1nc(Nc2ccc(S(N)(=O)=O)cc2)n(C(=S)Nc2c(F)cccc2F)n1
inactive: Potency [1] | Potency [2] | Potency [3] | Potency [4] | Potency [5]

CC(C)(O)CC(CO)NC(=O)CC(O)CC(=O)Cc1ccccc1 (stereo not given)
inactive: Potency [1] | Potency [2] | Potency [3] | Potency [4] | Potency [5]

CC1=CC(=O)C(=C(C)C)CC2C1CCC2(C)O (stereo not given)
inactive: Potency [1] | Potency [2] | Potency [3] | Potency [4] | Potency [5]

OCC(CO[C@@H]1O[C@H](CO)[C@@H](O)[C@H](O)[C@H]1O)c1ccc2c(c1)OCO2 (stereo not given in full)
inactive: Potency [1] | Potency [2] | Potency [3] | Potency [4] | Potency [5]

C=C1OC2CC(C(=O)O)C=CC2NC1=O (stereo not given)
inactive: Potency [1] | Potency [2] | Potency [3] | Potency [4] | Potency [5]

COC(=O)[C@@H](O)[C@H]1[C@@]2(C)CC3(O)[C@@H](C(=O)[C@H]2O)[C@]24O[C@]25CC(=O)O[C@@H](c2ccoc2)[C@]5(C)CCC4[C@]13C (stereo not given in full)
inactive: Potency [1] | Potency [2] | Potency [3] | Potency [4] | Potency [5]

Nc1nc2c(c(N3CCNCC3)n1)CCC1=C2[C@@H]2CCCC[C@@H]2O1
inactive: Potency [1] | Potency [2] | Potency [3] | Potency [4] | Potency [5]

C=CC(C)(C)c1[nH]c2cc3c(cc2c1CC1NC(=O)C2=CCCN2C1=O)C=CC(C)(C)O3 (stereo not given)
inactive: Potency [1] | Potency [2] | Potency [3] | Potency [4] | Potency [5]

C=C1CCC2C(C)(C(=O)O)CCCC2(C)C1CC/C(=C\CO)CO (stereo not given)
inactive: Potency [1] | Potency [2] | Potency [3] | Potency [4] | Potency [5]
